Bioassay records deposited in PubChem by National Center for Advancing Translational Sciences (NCATS).
Hits are enriched below; roughly 5.2% of the tested compounds scored in any of these assays.
Sfp PPTase inh = inhibitors of Bacillus subtilis Sfp phosphopantetheinyl transferase; hit rate 3.5% among 310,000; Potency, µM, hits mostly inhibitors; Biochemical Sfp PPTase activity, qHTS;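 also: the enzyme is Sfp with the accession as filed and its product quenches rhodamine fluorescence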
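With Hepes-Na pH 7.6 buffer containing 10 mM MgCl2, Sfp (15 nM) modified BHQ-2-YbbR (12.5 uM) using rhodamine-CoA (5 uM). Two reads 30 minutes apart at 525/598 nm yielded each well's rate.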
PLK1 PBD block = PLK1 (human) polo-box domain binding inhibition | P53350 | Plk1 PBD binding of FITC phosphopeptide, fluorescence polarization | Potency, µM, hits mostly inhibitors | hit rate 2.8% among 360,000; also: series mostly up to about 57 µM; nearly all actives have a fitted effect of over 65% in size
Target sequence (P53350 whole entry, looked up, the tested form may be a part): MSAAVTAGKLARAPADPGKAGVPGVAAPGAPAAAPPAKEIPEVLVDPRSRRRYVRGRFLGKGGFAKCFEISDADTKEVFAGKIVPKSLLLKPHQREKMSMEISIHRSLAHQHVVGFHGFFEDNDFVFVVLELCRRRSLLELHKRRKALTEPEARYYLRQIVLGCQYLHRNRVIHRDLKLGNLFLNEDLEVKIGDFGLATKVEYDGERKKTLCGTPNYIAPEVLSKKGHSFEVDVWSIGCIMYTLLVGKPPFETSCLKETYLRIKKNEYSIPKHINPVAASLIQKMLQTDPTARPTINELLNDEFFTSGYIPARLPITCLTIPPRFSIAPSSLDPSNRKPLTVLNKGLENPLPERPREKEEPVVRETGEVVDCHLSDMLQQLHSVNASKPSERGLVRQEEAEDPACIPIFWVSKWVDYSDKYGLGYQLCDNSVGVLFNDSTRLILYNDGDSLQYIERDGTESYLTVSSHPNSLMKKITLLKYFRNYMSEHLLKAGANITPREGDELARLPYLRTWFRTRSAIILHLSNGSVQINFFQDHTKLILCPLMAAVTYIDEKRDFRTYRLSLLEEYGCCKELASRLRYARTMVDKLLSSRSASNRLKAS
mIDH1 inhibitor = inhibitors of human mutant IDH1 R132H; IDH1-R132H enzyme, NADPH consumption, diaphorase/resazurin fluorescence; Potency, µM (highest dose often 76.6 µM), actives largely listed as inhibitors; hit rate 0.093% among 390,000; also: nearly all actives have a fitted effect of over 65% in size
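IDH1-R132H (0.5 ug/mL dispensed) in pH 7.5 Tris buffer was preincubated 30 min with compound, then given a substrate mix of 0.016 mM NADPH and 2 mM alpha-KG for 80 min at room temperature; remaining NADPH was read by diaphorase/resazurin fluorescence.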
TrxR1 inh = blocks rat thioredoxin reductase 1; O89049; recombinant rTrxR1, NADPH fluorescence consumption, selenite substrate; Potency, µM (series often up to 114 µM), usual class: inhibitors; hit rate 1% among 390,000; also: nearly all actives have a fitted effect of over 65% in size
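Rat TrxR1 (90 nM in the dispensed reagent) was pre-reduced with 400 uM NADPH for 5 min at room temperature, then incubated with compound for 15 min. After 400 uM selenite was added, NADPH fluorescence (Ex 340/Em 450 nm) was followed for 8 min.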
VDR inhibitor = blocks the human vitamin D receptor; P11473; VDR-SRC2-3 peptide fluorescence polarization, 2 h; Potency, µM, most hits filed as inhibitors; hit rate 0.93% among 400,000; AID 504847
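Fluorescence polarization assay measuring small-molecule disruption of VDR binding to the coregulator peptide SRC2-3. Compounds were pin-transferred (23 nl) into the reagent mix and incubated 2 h at room temperature before reading.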
TrxR1 substrate = is turned over as a substrate by rat TrxR1. O89049. Potency, µM (doses to about 114 µM). purified TrxR1 substrate turnover, NADPH consumption readout. hit rate 0.01% among 390,000; also: nearly all actives have a fitted effect of over 50% in size
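Rat TrxR1, dispensed at 90 nM, was prereduced with 400 uM NADPH (final) for 5 min at ~22 deg C, then incubated with compound 15 min before 400 uM selenite. A first-read NADPH fluorescence drop versus no-compound background flagged substrates.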
Hits are given with their value; – = inactive; ? = inconclusive; · = no result shown; ! = not confirmed by another sample; [ ] = remark or other dose. Calls follow the shape of the dose curve; as a rule, active = well fitted curve in the direction sought with a large enough effect; inconclusive = small, poorly fitted or top-dose-only effect, or another doubt; inactive = no such curve, though single readings can be large; an effect the other way counts as inactive or inconclusive.

SMILES	Sfp PPTase inh	PLK1 PBD block	mIDH1 inhibitor	TrxR1 inh	VDR inhibitor	TrxR1 substrate
CC(=O)NC1CCCN(O)C(=O)/C=C(\C)CCOC(=O)C(NC(C)=O)CCCN(O)C(=O)/C=C(\C)CCOC(=O)C(NC(C)=O)CCCN(O)C(=O)/C=C(\C)CCOC1=O (stereo not drawn)	56µM	–	–	–	–	–
O=C(CSc1nncs1)Nc1ccc(S(=O)(=O)N2CCCC2)cc1	–	–	–	–	–	–
S=C1NC2=C(CCCC2=C2SCCS2)C(c2ccccc2)N1 (stereo not drawn)	–	?	–	?	–	–
Cc1ccc(C)c(NC(=O)Cn2cc(C(=O)c3ccncc3)c(=O)c3cc(F)ccc32)c1	·	·	–	–	–	–
Cc1ccc(C(=O)N2CCN(C)CC2)cc1S(=O)(=O)N1CCCCCC1	–	–	–	–	–	–
COc1ccc(S(=O)(=O)Nc2ccc(Oc3ncccn3)c(Cl)c2)cc1	–	5.32µM	–	–	–	–
CCCCCOc1ccc(C(O)C(CN2CCOCC2)c2ccccc2)cc1 (stereo not drawn)	–	27µM	–	–	–	–
CCOc1ccccc1Oc1cn[nH]c1-c1ccc(OCC(=O)NN)cc1O	–	–	?	–	–	–
O=C(Nc1ccc(Cl)cc1Cl)c1cccc(N2C(=O)C=CC2=O)c1	–	1.9µM	–	2µM	?	–
Brc1cccc(CNCCCN2CCOCC2)c1	–	27µM	–	–	–	–
CC(C)C1=C2OC(N)=C(C#N)C(C#N)=C2C(C)CC1 (stereo not drawn)	79µM	–	–	–	–	–
C=CCNC(=S)Nc1ccc(N(C)C)cc1	–	–	–	–	79.4µM	–
O=[N+]([O-])c1cc(/C=N\Nc2nc(-c3ccccc3)cs2)ccc1O	50.1µM	?	–	–	–	–
c1coc(CNc2nc[n+]3c4c2ncn4CC3)c1	·	·	·	–	–	–
Nc1cccc(-c2cn3cccnc3n2)c1	–	30µM	–	–	–	–
CN(O)/C=C1\C(=O)Nc2ccccc21	50.1µM	–	–	?	–	–
CC(=O)c1ccc(N2CCN(C(=O)CS(=O)(=O)c3cccc4nsnc34)CC2)cc1	·	·	–	–	–	–
Cc1ccc(N2C(=O)CC(SCC(=O)Nc3ccc(S(N)(=O)=O)cc3)C2=O)cc1 (stereo not drawn)	–	–	–	–	–	–
N[C@@H](C(=O)O)[C@@H](CC(=O)O)c1ccc(Cl)cc1	–	·	·	·	–	·
O=C(N/N=C/c1ccc(O)c(Br)c1)c1cc2c(ccc3ccccc32)o1	–	–	–	–	–	–
Cc1nc(NCc2ccccc2)c2nc(-c3ccccc3)n(CC(C)(C)CN(C)C)c2n1	–	·	·	·	·	·
O=C(O)CC(NC(=O)CCc1ccccc1)c1ccc(Cl)cc1 (stereo not drawn)	–	–	–	–	–	–
COCCCCOc1cc2nc(N3CCCN(C)CC3)nc(NC3CCN(C)CC3)c2cc1OC	·	·	·	–	·	–
COc1ccc(N2C(=O)C3C(C2=O)C(C(=O)c2ccc(Cl)cc2)N2CCCC32)cc1 (stereo not drawn)	28µM	–	–	–	–	–
C=CCN1C(c2ccccc2)=CS/C1=C(/C#N)c1nnc(N2CCOCC2)n1-c1ccccc1	–	21µM	–	–	–	–
SMILES	Sfp PPTase inh	PLK1 PBD block	mIDH1 inhibitor	TrxR1 inh	VDR inhibitor	TrxR1 substrate
NC(N)=N/N=C/c1ccc(OCc2ccc(Cl)cc2)cc1	22.4µM	–	–	–	–	–
COc1cc(NC(=O)CN2C(=O)NC(CC(C)C)C2=O)cc(OC)c1OC (stereo not drawn)	·	–	–	–	–	–
COCCNC(=O)CSCc1nc(-c2ccc(SC)cc2)oc1C	–	–	–	–	–	–
Cc1cc(N(C)C)cc(C)c1/C=C/c1cc[n+](C)c2ccccc12	·	·	·	–	·	–
CCNC(=O)C1(C)CCN(Cc2noc(-c3c(C)noc3C)n2)C1 (stereo not drawn)	·	–	·	·	·	·
COc1cccc(C2NC(=S)NC3=C2CCc2ccccc23)c1 (stereo not drawn)	50µM	–	?	–	–	–
Cc1ccc(S(=O)(=O)Nc2nc(C)c(NC(=O)Nc3ccc(Cl)cc3Cl)s2)cc1	35µM	21µM	–	–	–	–
O=c1c(-c2ccccc2)coc2cc(O)cc(O)c12	–	·	·	·	28µM	·
CN1/C(=C\C(=O)CSc2cccc[n+]2[O-])C(C)(C)c2ccccc21	15.8µM	–	–	–	–	–
COc1ccc(NC(=O)Nc2sc(=S)n(C)c2C)cc1	20µM	?	–	–	–	–
COc1ccc(CCn2c(N)c(C(=O)NCc3ccco3)c3nc4ccccc4nc32)cc1	?	–	–	–	?	–
CCOC(=O)Cn1c(=O)cc(C)c2c(C)nn(-c3cccc(F)c3)c21	·	·	–	–	–	–
O=S(=O)(NNc1ccc(Cl)nn1)c1ccc(F)cc1	13µM	–	–	–	–	–
O=C(O)Cn1cc(C(=S)N2CCOCC2)c2ccccc21	50µM	24µM	–	–	?	–
CC(/C=C1\SC(=Nc2cccnc2)NC1=O)=C\c1ccccc1	–	27µM	–	–[2.29 µM]	–	–[2.29 µM]
N#C/C(=C/c1ccc(-c2ccc(S(N)(=O)=O)cc2)o1)c1nc2ccccc2s1	?	–	–	89µM	–	–
Cc1ccc(NC2CC(=O)N(c3ccc(C)cc3)C2=O)cc1 (stereo not drawn)	–	?	–	25µM	–	–
NCCOB(c1ccccc1)c1ccccc1	56.2µM!	·	·	·	14.1µM	·
CC(C)(C)n1ncc2c(=O)n(Cc3cccc(C(F)(F)F)c3)cnc21	·	·	·	–	·	–
COc1ccc(C(=O)N2CCCC(CO)(Cc3ccccc3C)C2)o1 (stereo not drawn)	–	–	–	50µM	–	–
CCOC(=O)c1c(-c2ccc3ccccc3c2)csc1NC(=O)CCCC(=O)O	·	24µM	–	–	–	–
COC(=O)C1=C(C)N(C)C(=O)NC1c1ccc(O)c(OC)c1 (stereo not drawn)	–	–	–	–	–	–
Cc1ccc(NC(=S)/C(=C(\[O-])c2ccc(Cl)s2)[n+]2cccc(CO)c2)cc1C	25µM	–	–	–	–	–
CC(=O)OCOC(=O)CN(CC(=O)OCOC(C)=O)c1ccccc1OCCOc1ccccc1N(CC(=O)OCOC(C)=O)CC(=O)OCOC(C)=O	89µM	·	·	·	–	·
CCOCC(=O)Nc1nnc(C2CCCCC2)s1	–	27µM	–	–	?	–
CSC1SCC2C(=O)N(C)C(C(C)C)C(=O)OCC(NC(=O)c3cnc4ccccc4n3)C(=O)NC(C)C(=O)N(C)C1C(=O)N(C)C(C(C)C)C(=O)OCC(NC(=O)c1cnc3ccccc3n1)C(=O)NC(C)C(=O)N2C (stereo not drawn)	·	–	–	?	–	–
COc1ccc(NC(=O)N2CC[C@@]3(CCCN(S(C)(=O)=O)C3)C2)cc1	–	·	·	·	–	·
